Bioassay records deposited in PubChem BioAssay by National Center for Advancing Translational Sciences (NCATS).
HT1080-NT tox: kills 2HG-producing HT-1080-NT fibrosarcoma cells; HT-1080-NT fibrosarcoma viability, CellTiter-Glo ATP luminescence, 48 h; Potency, µM (doses to about 46.1 µM), for the others: at the top dose activity, negative = less viability, most hits filed as cytotoxic; 360,000 tested, 1.6% active;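 also: NT is the 2HG producing partner of a matched IDH1 knockdown line; potency is read from the fitted curve at half-maximal effect; 0% = DMSO-treated cells and -100% = media-only wells without cells; nearly all actives have a fitted effect of over 55% in size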
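Viability of the 2HG-overproducing fibrosarcoma line after 48 hours of compound exposure at 37 degrees C was determined by luminescence with CellTiter-Glo, and concentration-effect curves were then fitted and categorized.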
HT1080 IDH1KD tx: toxicity to HT-1080 IDH1 knockdown cells (counter line) | 360,000 tested, 2% active | HT-1080 IDH1 knockdown viability, ATP luminescence, 48 h | Potency, µM (doses to about 46.1 µM), for the others: at the top dose activity, negative = toxicity, actives largely listed as cytotoxic;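 also: potency is read from the fitted curve at half-maximal effect; 0% = DMSO wells and -100% = cell-free medium wells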
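Using the IDH1-knockdown HT-1080 line run in the same batch and compound series as the NT line, viability after 48 h at 37 °C was determined by CellTiter-Glo luminescence and expressed as % activity.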
DT40 TDP1 no CPT: qHTS for Inhibitors of human tyrosyl-DNA phosphodiesterase 1 (TDP1): qHTS in cells in absence of CPT | DT40 Tdp1-/- hTDP1 cells, no CPT, ATP luminescence, 48 h | Potency, µM (series often up to 46.2 µM), inactives show at the top dose activity change, negative = growth inhibition, actives largely listed as inhibitors | 420,000 tested, 15% active; also: potency is read from the fitted curve at half-maximal effect; nearly all actives have a fitted effect of over 55% in size
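Compound effects on proliferation are scored in DT40 Tdp1-/-;hTDP1 cells in the absence of CPT. ATP levels (CellTiter-Glo luminescence) are recorded after a ≥48 hr, 37 °C incubation.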
IL1B secr inh: inhibitors of inflammasome signaling (IL-1 beta secretion) | THP-1 LPS/ATP IL-1B secretion, AlphaLISA, 16 h; hits give low values | activity change, % at 57.5 µM | 360,000 tested, 4.7% active; in the data active = activity change below about -50%; inconclusive = mostly about -30% to -49%
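Secreted IL-1B measured by AlphaLISA bead assay after 16 h compound exposure of THP-1 cells; compounds (final up to 57.5 uM) added 1 h before LPS (250 ng/mL) and ATP (1.25 mM) stimulation; lower signal means less secretion.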
TDP1 cell CPT: DT40-hTDP1 cell growth loss with CPT; Potency, µM (series often up to 46.2 µM), for inactives: at the top dose activity change, negative = growth inhibition, actives largely listed as inhibitors; AID 686979; 420,000 tested, 12% active; chicken DT40 Tdp1-/-;hTDP1 cells + 20 nM CPT, ATP luminescence, 48 h; also: potency is read from the fitted curve at half-maximal effect; nearly all actives have a fitted effect of over 55% in size
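Cell growth measured by CellTiter-Glo luminescence after a minimum 48 h, 37 C compound exposure with 20 nM CPT in Tdp1-knockout DT40 cells stably expressing hTDP1, seeded 400/well; qHTS titration format.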
Numbers without * were called inactive; ? = inconclusive; / = no result shown; [ ] = remark or other dose. Most compounds without a hit are left out; they make up all but 19% or so of the library. Unless noted, calls follow the shape of the dose curve; as a rule, active = well fitted curve in the direction sought with a large enough effect; inconclusive = small, poorly fitted or top-dose-only effect, or another doubt; inactive = no such curve, though single readings can be large; an effect the other way counts as inactive or inconclusive. Unless noted, % is scaled to controls: 0 for no effect and ±100 for the full control effect.

SMILES	HT1080-NT tox	HT1080 IDH1KD tx	DT40 TDP1 no CPT	IL1B secr inh	TDP1 cell CPT
CN(C)CCCN(C(=O)c1ccc2c(c1)CCCC2)c1nc2c(F)cccc2s1	-17%	0%	23µM*	-62*	21µM*
Cc1cc(C)c(C#N)c(SCC(=O)Nc2ccccc2C(N)=O)n1	1%	-8%	10µM*	-15	?
CC(C)c1cccc(-c2csc(C(O)c3ccc(F)cc3)n2)c1 (stereo unspecified)	?	?	?	0	?
CCOc1cc(/C=N\Nc2nc(Nc3ccccc3)nc(N3CCOCC3)n2)ccc1OC(=O)c1ccco1	-6%	-5%	8.2µM*	-23	18µM*
CCN1CCN(C(=O)c2ccc3c(c2)N(Cc2cccc(Cl)c2)C(=O)c2ccccc2S3=O)CC1 (stereo unspecified)	/	/	21µM*	/	?
COc1cc(OC)c2c(C)c(Cl)c(=O)oc2c1	-1%	-4%	-11%	-22	-3%
CCOc1ccc(NS(=O)(=O)c2ccc(NC(=O)c3cccnc3)c(OC)c2)cc1	3%	1%	-20%	16	-10%
Cc1c(Cl)cccc1NC(=O)Cn1nnc2sc3c(c2c1=O)CCCC3	/	/	3%	/	-9%
O=CNC1c2ccccc2CCc2ccccc21	-1%	-26%	-10%	20	-6%
CCc1nc2ccc(C(=O)NCCCn3ccnc3)cn2c1N(C)Cc1nccs1	17%	11%	0%	25	-2%
C=CCN1CC(O)=C(c2nc3ccccc3[nH]2)C1=N	18%	13%	0%	-6	0%
Cc1ccc(NC(=O)CC2=NC(=O)C(CC(=O)Nc3ccccc3F)S2)cc1 (stereo unspecified)	0%	-10%	18µM*	-29	?
O=c1[nH]ncc(N2CCN(C(c3ccccc3)c3ccccc3)CC2)c1Cl	-14%	-19%	10µM*	-1	21µM*
O=C(CN1C(=O)C2CC=CCC2C1=O)Nc1ccc(Br)cc1 (stereo unspecified)	4%	2%	12%	2	9%
CCOC(=O)C(NC(=O)CC)C(O)c1cccc([N+](=O)[O-])c1 (stereo unspecified)	0%	8%	-7%	23	-22%
Cc1cnc(C2OCCO2)c2cccc(N)c12	-8%	6%	8.2µM*	-12	?
O=C(COc1ccccc1-c1ccccc1)NCc1cccc(Cl)c1	-4%	0%	?	23	21µM*
CN(c1ccccc1)S(=O)(=O)c1ccc(NC(=S)NC(=O)c2ccccc2)cc1	-2%	-9%[9.24 µM]	26µM*	11	?
O=C(Nc1cccc(C(=O)OCc2cc(=O)n3nc(C4CC4)sc3n2)c1)c1cccc(Cl)c1	/	/	16µM*	/	12µM*
Cc1ccc(-c2nnc(Nc3cccc(O)c3)c3ccccc23)cc1S(=O)(=O)N1CCN(C)CC1	/	/	18µM*	/	?
Cc1oc2ccc(OS(C)(=O)=O)cc2c1C(=O)OC(C)C	-5%	-13%	?	0	?
Cc1nc(-n2nc(C)c(CCC(C)C)c2C)sc1C(=O)Nc1cccc(Cl)c1C	/	/	-13%	/	0%
COC(=O)C1=C(C)N=C2SCCC(=O)N2C1/C=C/c1ccccc1 (stereo unspecified)	-1%	1%	-7%	-8	7%
O=C(Nc1ccncc1)c1c(F)c(F)c(F)c(F)c1F	-9%	-23%	-29%	-96*	-10%
COc1ccc(Cl)cc1NC(=O)c1cc(S(=O)(=O)N2CCC(C)CC2)cn1C	/	/	-22%	/	-4%
SMILES	HT1080-NT tox	HT1080 IDH1KD tx	DT40 TDP1 no CPT	IL1B secr inh	TDP1 cell CPT
Cc1cc(NC(=O)c2cc3n(n2)C(C(F)(F)F)CC(c2ccc(Cl)c(Cl)c2)N3)no1 (stereo unspecified)	-11%	-19%	21µM*	8	?
O=c1c2ccccc2c(-c2cccc(C(F)(F)F)c2)nn1-c1ccccc1	-1%	-17%	?	-13	?
COc1ccc(CC(=O)Nc2c(C(=O)N3CCN(c4ccccc4F)CC3)oc3ccccc23)cc1OC	/	/	13µM*	/	10µM*
O=C(Nc1ccn(Cc2c(F)c(F)c(F)c(F)c2F)n1)c1ccc(COc2ccccc2Cl)cc1	10%[9.24 µM]	?	?	0	-18%
CC1(C)Cc2ccccc2-c2n[nH]c(=S)n21	14µM*	11µM*	23µM*	2	?
COc1cc2nc(Nc3ccc(F)cc3)nc(N)c2cc1OC	1%	7%	4.6µM*	/	6.5µM*
CC(C)(C)CC(=O)NCc1ccc(F)cc1	10%	6%	-12%	-19	2%
Cc1ccc(NC(=O)COc2cccc3ccc(C)nc23)c(Br)c1	-4%	-8%	23µM*	0	?
Cc1cn(CC(=O)NCCNc2ccc([N+](=O)[O-])cn2)c(=O)[nH]c1=O	0%	3%	1%	30	13%
O=C(Nc1cc(=O)[nH]c2nc(-c3ccccc3)nn12)c1ccccc1Cl	9%	-1%	12µM*	38	-20%
COc1ccc2c(c1)C[C@]1(C)c3ccccc3C(=O)N(Cc3ccccc3)[C@H]21	-24%	?	6.3µM*	-12	16µM*
CCOc1ccc(/C=C/C(=O)c2ccccc2)cc1	6%	5%	?	?	?
COC(=O)COc1ccc(C2C(C(=O)OC)=C(C)NC3=C2C(=O)c2ccccc23)cc1OC (stereo unspecified)	/	/	0%	/	8%
COc1cccc(N/C(N)=N/c2nc(C(F)(F)F)cc(=O)[nH]2)c1	7%	15%	?	19	10µM*
COc1ccccc1NS(=O)(=O)c1ccc(C(=O)N2CCCCCC2)cc1	-4%	4%	13µM*	6	18µM*
COc1ccccc1-n1cc(C(=O)NCCN2Cc3ccccc3OC(c3ccsc3)C2)cn1 (stereo unspecified)	/	/	-27%	/	6%[9.04 µM]
O=C1c2ccccc2C(Nc2cccc(C(F)(F)F)c2)N1Cc1ccco1 (stereo unspecified)	-24%	?	16µM*	-5	23µM*
Cc1ccc(S(=O)(=O)N2CCN(C(C)C(=O)NCC(C)c3ccccc3)CC2)cc1 (stereo unspecified)	5%	19%	23µM*	-9	?
CC(=O)c1cccc(NC(=O)c2sc(-n3nc(C)c(CCC(C)C)c3C)nc2C)c1	/	/	?	/	13µM*
CCc1ccc(-n2c(=O)c3c4c(sc3n(CC(=O)c3ccc(Br)cc3)c2=O)CCC4)cc1	/	/	3.7µM*	/	5.8µM*
